Measured values taken from the supplement of paper PMC12067093, “Discovery and optimisation of a covalent ligand for TRIM25 and its application to targeted protein ubiquitination” (Chemical Science, 2025).
Of roughly 21,000 targets only a part is listed; those with the largest changes were picked by preference.

Compound: CC1Cc2ccccc2N1C(=O)C1CCCN(C1)C(=O)CCl (mixture of isomers) [TRIM25 ligand 11 (diastereomer mixture)]
Assay: probe-labelled cysteine peptide fold change vs DMSO (competition) (log2 fold change); higher = less target engagement (more negative = stronger competition)
Settings: THP-1, incubation time: 4 h
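Further: competitive chemoproteomic profiling in live THP-1 cells with an iodoacetamide desthiobiotin (IA-DTB) probe, comparing probe-labelled peptide intensities in compound-treated cells against DMSO-treated controls.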

UniProt Q6KC79, sequence (Q6KC79 whole entry, looked up): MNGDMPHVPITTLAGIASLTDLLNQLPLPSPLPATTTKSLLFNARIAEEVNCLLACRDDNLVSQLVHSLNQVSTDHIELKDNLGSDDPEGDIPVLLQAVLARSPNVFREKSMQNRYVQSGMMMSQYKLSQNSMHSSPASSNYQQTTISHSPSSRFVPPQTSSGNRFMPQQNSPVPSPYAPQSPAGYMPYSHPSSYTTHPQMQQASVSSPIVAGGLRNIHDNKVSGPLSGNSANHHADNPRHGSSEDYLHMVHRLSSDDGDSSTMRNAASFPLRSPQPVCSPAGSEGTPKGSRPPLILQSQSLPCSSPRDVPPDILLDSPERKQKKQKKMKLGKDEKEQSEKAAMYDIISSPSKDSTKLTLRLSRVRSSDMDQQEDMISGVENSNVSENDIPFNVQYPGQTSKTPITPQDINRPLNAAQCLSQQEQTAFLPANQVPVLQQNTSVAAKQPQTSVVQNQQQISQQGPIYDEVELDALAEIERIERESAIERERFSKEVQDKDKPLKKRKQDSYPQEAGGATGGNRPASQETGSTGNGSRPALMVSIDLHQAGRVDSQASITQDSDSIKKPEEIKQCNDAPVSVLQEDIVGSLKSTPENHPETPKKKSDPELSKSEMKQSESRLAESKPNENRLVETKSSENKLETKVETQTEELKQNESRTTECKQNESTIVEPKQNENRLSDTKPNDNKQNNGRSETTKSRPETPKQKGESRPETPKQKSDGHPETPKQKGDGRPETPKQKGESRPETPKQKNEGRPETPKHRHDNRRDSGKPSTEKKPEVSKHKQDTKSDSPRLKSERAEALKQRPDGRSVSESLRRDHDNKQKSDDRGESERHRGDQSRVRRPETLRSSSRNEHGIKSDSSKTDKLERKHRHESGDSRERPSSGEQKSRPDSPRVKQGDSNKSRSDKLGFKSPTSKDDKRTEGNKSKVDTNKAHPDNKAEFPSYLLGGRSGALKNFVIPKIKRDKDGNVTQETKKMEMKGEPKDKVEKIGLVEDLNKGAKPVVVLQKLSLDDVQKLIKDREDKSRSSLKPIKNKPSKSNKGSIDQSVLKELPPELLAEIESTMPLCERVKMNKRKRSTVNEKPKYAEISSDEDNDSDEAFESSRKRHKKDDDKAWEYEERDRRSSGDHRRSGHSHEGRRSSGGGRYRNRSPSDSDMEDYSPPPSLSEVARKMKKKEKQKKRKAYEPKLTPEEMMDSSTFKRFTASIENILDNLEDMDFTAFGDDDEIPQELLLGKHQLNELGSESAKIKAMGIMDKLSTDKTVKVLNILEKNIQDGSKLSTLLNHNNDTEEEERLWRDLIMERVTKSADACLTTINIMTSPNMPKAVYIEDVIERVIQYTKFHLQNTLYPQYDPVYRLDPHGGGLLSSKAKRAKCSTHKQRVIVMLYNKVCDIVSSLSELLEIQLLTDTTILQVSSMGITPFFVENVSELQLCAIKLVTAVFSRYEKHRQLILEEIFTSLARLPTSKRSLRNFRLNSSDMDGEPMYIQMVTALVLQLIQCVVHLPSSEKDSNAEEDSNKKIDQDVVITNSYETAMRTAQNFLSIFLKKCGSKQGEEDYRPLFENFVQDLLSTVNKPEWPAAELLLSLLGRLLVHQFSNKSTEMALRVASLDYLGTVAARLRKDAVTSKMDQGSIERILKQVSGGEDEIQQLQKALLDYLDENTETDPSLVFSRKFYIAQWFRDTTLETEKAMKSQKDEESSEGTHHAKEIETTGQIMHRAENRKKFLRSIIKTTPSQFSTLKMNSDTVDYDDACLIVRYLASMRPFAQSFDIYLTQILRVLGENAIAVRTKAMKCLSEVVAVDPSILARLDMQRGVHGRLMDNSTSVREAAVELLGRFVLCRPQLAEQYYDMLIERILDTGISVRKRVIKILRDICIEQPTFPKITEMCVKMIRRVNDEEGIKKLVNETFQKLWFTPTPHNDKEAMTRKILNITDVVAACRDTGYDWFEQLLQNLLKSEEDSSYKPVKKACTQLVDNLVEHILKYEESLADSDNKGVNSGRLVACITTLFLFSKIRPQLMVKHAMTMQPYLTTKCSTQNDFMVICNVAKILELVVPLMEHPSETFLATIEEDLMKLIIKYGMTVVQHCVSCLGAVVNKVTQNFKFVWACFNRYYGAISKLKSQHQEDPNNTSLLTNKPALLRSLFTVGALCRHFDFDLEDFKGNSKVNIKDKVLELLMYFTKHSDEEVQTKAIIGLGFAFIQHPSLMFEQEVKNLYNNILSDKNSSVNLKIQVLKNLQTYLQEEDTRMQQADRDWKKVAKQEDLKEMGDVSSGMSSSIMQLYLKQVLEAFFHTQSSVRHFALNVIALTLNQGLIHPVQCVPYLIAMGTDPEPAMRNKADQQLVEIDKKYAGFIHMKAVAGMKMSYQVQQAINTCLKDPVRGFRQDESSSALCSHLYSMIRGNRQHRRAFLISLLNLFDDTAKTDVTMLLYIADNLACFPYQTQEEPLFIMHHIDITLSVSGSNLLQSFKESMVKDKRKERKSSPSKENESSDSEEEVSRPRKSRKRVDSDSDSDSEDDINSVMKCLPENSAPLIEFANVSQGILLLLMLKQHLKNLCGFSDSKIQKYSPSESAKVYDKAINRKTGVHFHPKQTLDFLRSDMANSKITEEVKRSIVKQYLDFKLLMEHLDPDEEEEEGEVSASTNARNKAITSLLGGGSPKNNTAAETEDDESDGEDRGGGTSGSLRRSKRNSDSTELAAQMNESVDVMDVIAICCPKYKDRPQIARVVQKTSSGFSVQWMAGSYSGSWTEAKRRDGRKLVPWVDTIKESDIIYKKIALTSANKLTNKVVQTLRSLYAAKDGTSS
UniProt Q29RF7, sequence (Q29RF7 whole entry, looked up): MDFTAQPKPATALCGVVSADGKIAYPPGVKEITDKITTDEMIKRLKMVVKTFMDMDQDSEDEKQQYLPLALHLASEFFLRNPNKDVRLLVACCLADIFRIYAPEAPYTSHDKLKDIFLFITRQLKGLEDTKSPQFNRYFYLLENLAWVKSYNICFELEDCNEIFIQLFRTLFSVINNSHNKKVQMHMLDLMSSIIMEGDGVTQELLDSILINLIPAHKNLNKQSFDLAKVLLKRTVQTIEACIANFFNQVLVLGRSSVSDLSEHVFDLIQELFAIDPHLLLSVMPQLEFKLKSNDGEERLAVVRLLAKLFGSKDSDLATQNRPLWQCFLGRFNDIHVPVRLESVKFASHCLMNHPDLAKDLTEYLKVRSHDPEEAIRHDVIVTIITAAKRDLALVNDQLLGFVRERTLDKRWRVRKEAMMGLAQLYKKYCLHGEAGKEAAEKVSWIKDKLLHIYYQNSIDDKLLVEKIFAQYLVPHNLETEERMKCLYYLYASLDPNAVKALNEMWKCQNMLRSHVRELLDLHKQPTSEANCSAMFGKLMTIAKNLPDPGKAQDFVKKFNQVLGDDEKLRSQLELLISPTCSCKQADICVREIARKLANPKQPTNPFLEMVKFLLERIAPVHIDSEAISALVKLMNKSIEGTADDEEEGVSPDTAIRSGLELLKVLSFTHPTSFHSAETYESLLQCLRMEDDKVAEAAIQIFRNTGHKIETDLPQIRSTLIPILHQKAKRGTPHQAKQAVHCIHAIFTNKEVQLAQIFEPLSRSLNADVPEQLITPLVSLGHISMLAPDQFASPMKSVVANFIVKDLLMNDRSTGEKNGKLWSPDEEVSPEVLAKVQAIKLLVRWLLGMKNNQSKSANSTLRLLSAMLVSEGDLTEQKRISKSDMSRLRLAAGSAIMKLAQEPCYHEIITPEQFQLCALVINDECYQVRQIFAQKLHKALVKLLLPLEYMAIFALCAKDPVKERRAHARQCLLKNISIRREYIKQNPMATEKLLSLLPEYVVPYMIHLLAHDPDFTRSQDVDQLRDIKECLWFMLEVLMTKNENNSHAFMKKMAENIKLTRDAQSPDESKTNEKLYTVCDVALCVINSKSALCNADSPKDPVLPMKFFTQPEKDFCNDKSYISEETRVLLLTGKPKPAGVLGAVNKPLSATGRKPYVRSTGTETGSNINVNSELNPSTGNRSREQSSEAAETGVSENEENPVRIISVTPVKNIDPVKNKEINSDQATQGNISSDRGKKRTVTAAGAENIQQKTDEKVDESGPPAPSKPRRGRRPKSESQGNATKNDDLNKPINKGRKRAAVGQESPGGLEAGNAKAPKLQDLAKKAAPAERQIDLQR
UniProt Q8NFH3, sequence (Q8NFH3 whole entry, looked up): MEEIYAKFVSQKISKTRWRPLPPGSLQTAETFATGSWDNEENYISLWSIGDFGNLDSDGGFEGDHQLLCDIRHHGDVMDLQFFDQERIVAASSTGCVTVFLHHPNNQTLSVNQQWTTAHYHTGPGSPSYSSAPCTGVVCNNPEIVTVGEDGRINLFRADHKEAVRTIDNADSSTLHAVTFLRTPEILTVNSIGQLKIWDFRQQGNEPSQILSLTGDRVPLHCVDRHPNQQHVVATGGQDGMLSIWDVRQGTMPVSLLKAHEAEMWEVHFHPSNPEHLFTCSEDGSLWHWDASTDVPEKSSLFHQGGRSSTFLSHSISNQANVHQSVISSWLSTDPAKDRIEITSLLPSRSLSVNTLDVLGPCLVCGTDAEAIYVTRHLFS
UniProt Q15818, sequence (Q15818 whole entry): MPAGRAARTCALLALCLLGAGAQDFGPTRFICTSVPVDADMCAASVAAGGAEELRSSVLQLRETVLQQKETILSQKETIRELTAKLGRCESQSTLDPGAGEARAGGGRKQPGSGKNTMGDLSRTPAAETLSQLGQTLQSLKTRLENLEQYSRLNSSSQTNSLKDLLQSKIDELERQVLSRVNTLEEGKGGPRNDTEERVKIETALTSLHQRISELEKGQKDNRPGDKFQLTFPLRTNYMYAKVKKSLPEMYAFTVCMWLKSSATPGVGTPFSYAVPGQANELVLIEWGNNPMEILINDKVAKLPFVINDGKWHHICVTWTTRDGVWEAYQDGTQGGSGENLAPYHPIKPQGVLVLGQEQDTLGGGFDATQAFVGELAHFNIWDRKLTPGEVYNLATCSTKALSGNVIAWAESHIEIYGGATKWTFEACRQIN

Target | probe-labelled cysteine peptide fold change (10 µM) | probe-labelled cysteine peptide fold change (50 µM)
PDHB_P11177_161_GPNGASAGVAAQHSQCFAAWYGHCPGLK (UniProt P11177) | 0.0327 | 0.0759
NPTX1_Q15818_89_CESQSTLDPGAGEAR (UniProt Q15818) | -0.269 | 0.111
PCNA_P12004_135_LMDLDVEQLGIPEQEYSCVVK (UniProt P12004) | -0.113 | 0.0916
NUP133_Q8WUM0_457_IVFNAQGDSVLGAGACGGVPIIFSR (UniProt Q8WUM0) | -0.146 | -0.142
NFIX_Q14938_6_MYSPYCLTQDEFHPFIEALLPHVR (UniProt Q14938) | 0.072 | -0.567
NDC1_Q9BTX1_9_ATAVSRPCAGR (UniProt Q9BTX1) | 0.00914 | -0.136
NIPBL_Q6KC79_304_GSRPPLILQSQSLPCSSPR (UniProt Q6KC79) | 0.204 | 0.00224
NUP133_Q8WUM0_700+702_EVSQVDTICECLLEHEEQVLR (UniProt Q8WUM0) | 0.507 | 0.631
NUP43_Q8NFH3_222_VPLHCVDRHPNQQHVVATGGQDGMLSIWDVR (UniProt Q8NFH3) | 0.271 | 0.0847
OSBPL1A_Q9BXW6_520_DCGGGDALSNGIK (UniProt Q9BXW6) | 0.00496 | 0.0314
PASK_Q96RG2_759+761_ELFFSDQTDQTSSNCSCATSELR (UniProt Q96RG2) | 0.0516 | 0.0688
PDS5A_Q29RF7_686_VLSFTHPTSFHSAETYESLLQCLR (UniProt Q29RF7) | -0.152 | -0.172
NPM1_P06748_21_MEDSMDMDMSPLRPQNYLFGCELK (UniProt P06748) | -0.279 | -0.642
